Data from the supplement of paper PMC12297408.
Structures can show the parent of a compound that is named as a salt. Unmarked numbers belong to inactive results.

Tested on: Plasmodium falciparum NF54/iGP1_RE9H ulg8 stage V gametocytes
Assay: gametocyte viability (luciferase signal relative to DMSO control) (% of DMSO control); higher = less gametocytocidal activity, active = 50 or less
Conditions: exposure time: 72 h
Protocol: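 Synchronous P. falciparum NF54/iGP1_RE9H ulg8 mature stage V gametocytes (day 12) were exposed to Cayman Epigenetics Screening Library compounds at 10 µM or 1 µM for 72 h at 37 °C. Viability was read as RE9H luciferase bioluminescence, normalised to DMSO plate controls (100%); 50 µM methylene blue was the positive control.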

CC1(C)C(=O)NC2=C1C(=O)C(=O)c1ccccc12
gametocyte viability (concentration: 1 µM): 88.9
gametocyte viability (concentration: 10 µM): 85.2

O=C(NC[C@H](O)CN1CCc2ccccc2C1)c1cc(NC2COC2)ncn1
gametocyte viability (concentration: 1 µM): 90
gametocyte viability (concentration: 10 µM): 89.1

CCCCNNC(=O)c1ccc(Br)cc1
gametocyte viability (concentration: 1 µM): 84
gametocyte viability (concentration: 10 µM): 56.1

Cn1c(=O)cc(C(=O)Nc2ccc3c(c2)OCCO3)c2ccccc21
gametocyte viability (concentration: 1 µM): 82.8
gametocyte viability (concentration: 10 µM): 86.7

NC(=O)[C@H](CCCN=C(N)CF)NC(=O)c1ccccc1 [F-Amidine (trifluoroacetate salt)]
gametocyte viability (concentration: 1 µM): 103
gametocyte viability (concentration: 10 µM): 95.9

O=C([C@@H](Cc1cccc(C(F)(F)F)c1)NS(=O)(=O)c1cc(F)c2c(c1)CCNC2)N1CCCC1 [(R)-PFI-2 (hydrochloride)]
gametocyte viability (concentration: 1 µM): 85.2
gametocyte viability (concentration: 10 µM): 77.8

Cc1ccc(-n2sc3ccccc3c2=O)cc1
gametocyte viability (concentration: 1 µM): 90.8
gametocyte viability (concentration: 10 µM): 59.8

CCC(CC)(NC(=O)C(C)C)C(=O)N[C@@H](CCCN=C(N)N)C(=O)NC1(C(=O)NC(c2ccc(F)cc2)c2ccc(F)cc2)CCCC1
gametocyte viability (concentration: 1 µM): 82.6
gametocyte viability (concentration: 10 µM): 82.6

O=C(Nc1cccc(Br)c1)c1cccc(S(=O)(=O)N2CCCCCC2)c1
gametocyte viability (concentration: 1 µM): 85.8
gametocyte viability (concentration: 10 µM): 69.8

Cc1cc(C)c(CNC(=O)c2cc(-c3ccc(N4CCN(C)CC4)nc3)cc3c2c(C)cn3C(C)C)c(=O)[nH]1
gametocyte viability (concentration: 1 µM): 78.5
gametocyte viability (concentration: 10 µM): 62.9

CCCC(CCC)C(=O)O [Valproic Acid (sodium salt)]
gametocyte viability (concentration: 1 µM): 86.9
gametocyte viability (concentration: 10 µM): 86.4

CNCCN(C)Cc1c[nH]nc1-c1ccc(O[C@H]2C[C@H](OCCC3CCOCC3)C2)cc1
gametocyte viability (concentration: 1 µM): 85.5
gametocyte viability (concentration: 10 µM): 82.4

COc1cc(OC)c2c(=O)[nH]c(-c3cc(C)c(OCCO)c(C)c3)nc2c1
gametocyte viability (concentration: 1 µM): 94.1
gametocyte viability (concentration: 10 µM): 92.5

Nc1ccn([C@@H]2O[C@H](CO)[C@@H](O)C2(F)F)c(=O)n1 [Gemcitabine]
gametocyte viability (concentration: 1 µM): 91.5
gametocyte viability (concentration: 10 µM): 85.8

COc1cc2c(NC3CCN(CC4CCCCC4)CC3)nc(N3CCCN(C(C)C)CC3)nc2cc1OCCCN1CCCCC1
gametocyte viability (concentration: 1 µM): 60.9
gametocyte viability (concentration: 10 µM): 14.7 (active)

CCCCCCCCCCCCCCCc1cccc(O)c1C(=O)O [Anacardic Acid]
gametocyte viability (concentration: 1 µM): 84.7
gametocyte viability (concentration: 10 µM): 82.9

Cc1[nH]c2ccccc2c1CCNCc1ccc(/C=C/C(=O)NO)cc1 [Panobinostat]
gametocyte viability (concentration: 1 µM): 60.2
gametocyte viability (concentration: 10 µM): 61.4

CN(C)Cc1ccc(S(=O)(=O)n2ccc(/C=C/C(=O)NO)c2)cc1 [Resminostat (hydrochloride)]
gametocyte viability (concentration: 1 µM): 94.8
gametocyte viability (concentration: 10 µM): 77.8

CCOC(=O)Nc1cc(-c2ccc(C)c(NS(C)(=O)=O)c2)nn2c(C)nnc12 [Bromosporine]
gametocyte viability (concentration: 1 µM): 86.5
gametocyte viability (concentration: 10 µM): 83.1

COC(=O)c1ccc2c(c1)nc(NC(=O)c1ccccc1)n2CCCc1ccccc1
gametocyte viability (concentration: 1 µM): 86.9
gametocyte viability (concentration: 10 µM): 54.7

Cc1cc(Nc2ccc(NC(=O)c3ccc(Nc4ccnc5ccccc45)cc3)cc2)nc(N)n1
gametocyte viability (concentration: 1 µM): 31.4 (active)
gametocyte viability (concentration: 10 µM): 2.18 (active)

COc1cc(-c2cn(C)c(=O)c3cnccc23)c(OC)cc1CN(C)C
gametocyte viability (concentration: 1 µM): 86.9
gametocyte viability (concentration: 10 µM): 85.8

COc1cc2c(cc1-c1c(C)noc1C)ncc1[nH]c(=O)n([C@H](C)c3ccccn3)c12
gametocyte viability (concentration: 1 µM): 91.5
gametocyte viability (concentration: 10 µM): 97.8

COc1ccccc1C(=O)Nc1cc2c(cc1N1CCCC1)n(C)c(=O)n2C
gametocyte viability (concentration: 1 µM): 79.5
gametocyte viability (concentration: 10 µM): 65.1

O=C(NN=Cc1c(O)ccc2ccccc12)c1ccncc1
gametocyte viability (concentration: 1 µM): 84.7
gametocyte viability (concentration: 10 µM): 65.4

CCN(c1cc(-c2ccc(CN3CCOCC3)cc2)cc(C(=O)NCc2c(C)cc(C)[nH]c2=O)c1C)C1CCOCC1
gametocyte viability (concentration: 1 µM): 95.1
gametocyte viability (concentration: 10 µM): 93

Nc1ncn([C@H]2C[C@H](O)[C@@H](CO)O2)c(=O)n1 [Decitabine]
gametocyte viability (concentration: 1 µM): 90.6
gametocyte viability (concentration: 10 µM): 90

CN(C)CCCNC(=O)c1ccc(-c2cc(O)c3ncccc3c2)cc1
gametocyte viability (concentration: 1 µM): 85.2
gametocyte viability (concentration: 10 µM): 49.8 (active)

O=C(CCl)Nc1ccc(S(=O)(=O)c2ccc(NC(=O)CCl)cc2)cc1
gametocyte viability (concentration: 1 µM): 78.5
gametocyte viability (concentration: 10 µM): 45 (active)

O=C(NCc1ccccc1)c1c(/N=C/c2c(O)ccc3ccccc23)sc2c1CCCC2
gametocyte viability (concentration: 1 µM): 103
gametocyte viability (concentration: 10 µM): 94.2

CN=C(NC)NCCCNCCCNCCCNC(=NC)NC [Lysine-specific Demethylase Inhibitor (1C) (hydrochloride)]
gametocyte viability (concentration: 1 µM): 85.5
gametocyte viability (concentration: 10 µM): 81.1

CCOC(=O)NNc1nncc2ccccc12 [Todralazine (hydrochloride)]
gametocyte viability (concentration: 1 µM): 89.5
gametocyte viability (concentration: 10 µM): 89.1

O=C1CCc2c(ccc3ccccc23)O1 [Splitomicin]
gametocyte viability (concentration: 1 µM): 86.2
gametocyte viability (concentration: 10 µM): 80.9

CNCCN1CCC(OCc2ccccc2)CC1 [MS049 (hydrochloride)]
gametocyte viability (concentration: 1 µM): 84.2
gametocyte viability (concentration: 10 µM): 79.7

O=C(NO)c1cccc(C(=O)NCCc2ccccc2)c1
gametocyte viability (concentration: 1 µM): 98.3
gametocyte viability (concentration: 10 µM): 64.6

COc1cc2nc(N3CCCC3)nc(NCCCCCN3CCCC3)c2cc1OC
gametocyte viability (concentration: 1 µM): 92.2
gametocyte viability (concentration: 10 µM): 18.9 (active)

COc1cc(O)c2c(c1)oc(=O)c1c3cc(O)c(O)cc3oc21 [Wedelolactone]
gametocyte viability (concentration: 1 µM): 89.6
gametocyte viability (concentration: 10 µM): 81.5

C#CCC(CCCCCC)C(=O)O (stereo not drawn) [2-hexyl-4-Pentynoic Acid]
gametocyte viability (concentration: 1 µM): 89.2
gametocyte viability (concentration: 10 µM): 95.4

COC(=O)c1ccc(N2CCN(C)CC2)c(NC(=O)c2cccc(OC)c2)c1
gametocyte viability (concentration: 1 µM): 85.8
gametocyte viability (concentration: 10 µM): 82.1

CCCCc1nc2cc(/C=C/C(=O)NO)ccc2n1CCN(CC)CC
gametocyte viability (concentration: 1 µM): 76.9
gametocyte viability (concentration: 10 µM): 62.4

Nc1ccccc1NC(=O)c1ccc(CNc2nccc(-c3cccnc3)n2)cc1 [Mocetinostat]
gametocyte viability (concentration: 1 µM): 89.7
gametocyte viability (concentration: 10 µM): 88.2

O=C(NCC(=O)N1CCCC1)Nc1ccc2cnccc2c1
gametocyte viability (concentration: 1 µM): 91.7
gametocyte viability (concentration: 10 µM): 93.4

O=C(/C=C/c1cccc(C(=O)NO)c1)NO
gametocyte viability (concentration: 1 µM): 89.2
gametocyte viability (concentration: 10 µM): 75.4

Cc1nn(C)cc1CN1CCC(c2ccc(C(=O)Nc3ccccc3N)cc2)CC1
gametocyte viability (concentration: 1 µM): 86
gametocyte viability (concentration: 10 µM): 90.2

O=C(CCCCCCC(=O)Nc1ccc(I)cc1)NO [4-iodo-SAHA]
gametocyte viability (concentration: 1 µM): 88.3
gametocyte viability (concentration: 10 µM): 67.2

CC(C)(CNC(=O)c1cccc(-c2noc(C(F)(F)F)n2)c1)c1coc(-c2ccccc2)n1
gametocyte viability (concentration: 1 µM): 90.2
gametocyte viability (concentration: 10 µM): 83.2

Nc1c(S(=O)(=O)c2ccccc2)c2nc3ccccc3nc2n1-c1ccc(F)cc1
gametocyte viability (concentration: 1 µM): 66.8
gametocyte viability (concentration: 10 µM): 56.6

Clc1ccc(-c2csc(NN=C3CCCC3)n2)cc1 [CPTH2 (hydrochloride)]
gametocyte viability (concentration: 1 µM): 98.4
gametocyte viability (concentration: 10 µM): 83.9

CN(C)c1ccc(C(=O)NCCCCCCC(=O)NO)cc1
gametocyte viability (concentration: 1 µM): 83.7
gametocyte viability (concentration: 10 µM): 50.5

CC(C)Oc1ccc(-c2c[nH]cc2CN(C)CCN)cc1 [MS023 (hydrochloride)]
gametocyte viability (concentration: 1 µM): 64.4
gametocyte viability (concentration: 10 µM): 30.3 (active)

Cn1cc(CCn2cnc(-c3cnn(C)c3)c2-c2ccc(C#N)cc2)cn1
gametocyte viability (concentration: 1 µM): 91.3
gametocyte viability (concentration: 10 µM): 89.1

CN1CCN(C(=O)CNC2CC2c2ccc(OCc3ccccc3)cc2)CC1 (stereo not drawn) [RN-1 (hydrochloride)]
gametocyte viability (concentration: 1 µM): 89.1
gametocyte viability (concentration: 10 µM): 72.8

O=c1oc2c(O)c(O)cc3c(=O)oc4c(O)c(O)cc1c4c23 [Ellagic Acid]
gametocyte viability (concentration: 1 µM): 101
gametocyte viability (concentration: 10 µM): 95.3

O=C(O)CC[C@H](O)C(=O)O [L-α-Hydroxyglutaric Acid (sodium salt)]
gametocyte viability (concentration: 1 µM): 92.7
gametocyte viability (concentration: 10 µM): 86.7

CC1CC/C(=N\Nc2nc(-c3ccc(Cl)cc3)cs2)C1 (stereo not drawn) [CPTH6 (hydrobromide)]
gametocyte viability (concentration: 1 µM): 86.6
gametocyte viability (concentration: 10 µM): 82.2

CN(C)c1ccc(C(=O)NCCCCCC(=O)NO)cc1
gametocyte viability (concentration: 1 µM): 76.2
gametocyte viability (concentration: 10 µM): 52

COc1ccc(S(=O)(=O)ON=C2C=C(C)C(=O)C(C)=C2)cc1
gametocyte viability (concentration: 1 µM): 87.3
gametocyte viability (concentration: 10 µM): 43.2 (active)

O=C(O)c1ccc(O)c2ncccc12
gametocyte viability (concentration: 1 µM): 90.6
gametocyte viability (concentration: 10 µM): 84.3

C#Cc1cccc(Nc2ncnc3cc(OC)c(OCCCCCCC(=O)NO)cc23)c1
gametocyte viability (concentration: 1 µM): 58.7
gametocyte viability (concentration: 10 µM): 56.7

NC(=O)[C@H](CCCN=C(N)CCl)NC(=O)c1ccccc1 [Cl-Amidine (hydrochloride)]
gametocyte viability (concentration: 1 µM): 104
gametocyte viability (concentration: 10 µM): 98.5

CCCCCOc1ccc(/C=C\c2cccc(O)c2C(=O)O)cc1
gametocyte viability (concentration: 1 µM): 87.3
gametocyte viability (concentration: 10 µM): 88.4

O=C(c1cncc(Br)c1)N1CCC(N2CCCC2)CC1
gametocyte viability (concentration: 1 µM): 86.5
gametocyte viability (concentration: 10 µM): 91.4

Nc1ccc(S(=O)(=O)NCCc2ccccc2)cc1
gametocyte viability (concentration: 1 µM): 84.2
gametocyte viability (concentration: 10 µM): 86.3

O=C(NO)c1ccc(CC(=O)N(CCO)c2ccccc2)cc1
gametocyte viability (concentration: 1 µM): 88.9
gametocyte viability (concentration: 10 µM): 93.5

N[C@H]1CC[C@H](N[C@@H]2C[C@H]2c2ccccc2)CC1
gametocyte viability (concentration: 1 µM): 74.5
gametocyte viability (concentration: 10 µM): 70.7

Clc1cc2c(NC3CCCC3)nnc(-c3ccncc3)c2cc1Cl
gametocyte viability (concentration: 1 µM): 83.9
gametocyte viability (concentration: 10 µM): 71.7

CN1CCC(=C2c3ccccc3C=Cc3ccccc32)CC1 [Cyproheptadine (hydrochloride hydrate)]
gametocyte viability (concentration: 1 µM): 88.2
gametocyte viability (concentration: 10 µM): 86.6

O=C(Cc1ccccc1)Nc1ccc2oc(-c3ccc(Cl)cc3Cl)nc2c1
gametocyte viability (concentration: 1 µM): 80.3
gametocyte viability (concentration: 10 µM): 51.9

CC(/C=C/C(=O)NO)=C\[C@@H](C)C(=O)c1ccc(N(C)C)cc1 [Trichostatin A]
gametocyte viability (concentration: 1 µM): 53.7
gametocyte viability (concentration: 10 µM): 35.4 (active)
